# Among all 5,500 compounds or so, about 2,000 (36%) were called active. Not shown: some 18% with an inconclusive outcome. The list shows a part of the results. Unmarked numbers belong to inactive results. No stated cut-off is given here; in the data, active means normalized growth mostly below about 0.91 (no sharp cut-off); inconclusive means no clear call, values can overlap the other calls; inactive means mostly above about 0.92.
# Experiment: chemical genetic growth profiling, strain panel (AID 1159580);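 further: tested at 20 µM; growth read once vehicle control cultures reached saturation at 30 °C; 1 = growth at the plate median or of vehicle wells; lower values mean less growth of the strain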
# Conditions: S. cerevisiae deletion strains, growth OD
# [1] = locus YAL040C, strain CLN3, active compounds read low
# [2] = locus YCL061C, strain MRC1 (second series), active compounds read low
# [3] = locus YER002W, strain NOP16, active compounds read low
# [4] = locus YGR078C, strain PAC10, active compounds read low
# [5] = locus YGR229C, strain SMI1, active compounds read low
# [6] = locus YJR075W, strain HOC1, active compounds read low
# [7] = locus YNL175C, strain NOP13, active compounds read low
# [8] = locus YNL197C, strain WHI3, active compounds read low
# [9] = locus YNL224C, strain SQS1, active compounds read low
# [10] = locus YNL322C, strain KRE1, active compounds read low
# [11] = locus YOR083W, strain WHI5 (second series), active compounds read low
# [12] = locus YDR363W, strain ESC2, active compounds read low
# [13] = locus YNL153C, strain GIM3, active compounds read low
smiles,measurement,setting,value
NCCNC(=O)Cc1ccc(NC(=O)Cc2ccc(Nc3ncnc4c3ncn4[C@@H]3O[C@H](CO)[C@H](O)C3O)cc2)cc1 (some centres not stated),normalized growth,[1],1.01
same,normalized growth,[2],0.999
same,normalized growth,[3],0.999
same,normalized growth,[4],1.01
same,normalized growth,[5],1.03
same,normalized growth,[6],1
same,normalized growth,"locus YMR263W, strain SAP30, active compounds read low",1.01
same,normalized growth,[7],1.01
same,normalized growth,[8],1.02
same,normalized growth,[9],0.994
same,normalized growth,[10],1
same,normalized growth,[11],1.02
COC(=O)N1CCN(C(=O)Cc2ccc(Cl)c(Cl)c2)C(CN2CCCC2)C1 (configuration not stated),normalized growth,[1],0.997
same,normalized growth,[2],1.01
same,normalized growth,"locus YDR150W, strain NUM1, active compounds read low",1
same,normalized growth,[12],1
same,normalized growth,[3],0.995
same,normalized growth,[4],1
same,normalized growth,[5],0.982
same,normalized growth,[6],1.01
same,normalized growth,"locus YMR307W, strain GAS1, active compounds read low",1
same,normalized growth,"locus YNL128W, strain TEP1, active compounds read low",1.01
same,normalized growth,[13],1
same,normalized growth,[7],1.01
same,normalized growth,[8],1.04
same,normalized growth,[9],1
same,normalized growth,[10],1.01
same,normalized growth,[11],1.05
same,normalized growth,"locus YPL241C, strain CIN2, active compounds read low",1
Cc1nc(-c2ccc(C(F)(F)F)cn2)[nH]c(=O)c1Cl,normalized growth,"locus YAR019C, strain CDC15, active compounds read low",0.899
same,normalized growth,"locus YBL105C, strain PKC1, active compounds read low",0.932
same,normalized growth,"locus YBR135W, strain CKS1, active compounds read low",0.916
same,normalized growth,"locus YBR136W, strain MEC1, active compounds read low",0.922
same,normalized growth,"locus YBR160W, strain CDC28, active compounds read low",0.922
same,normalized growth,"locus YDL017W, strain CDC7, active compounds read low",0.938
same,normalized growth,"locus YDL028C, strain MPS1, active compounds read low",0.909
same,normalized growth,"locus YDL101C, strain DUN1, active compounds read low",0.939
same,normalized growth,"locus YDL108W, strain KIN28, active compounds read low",0.921
same,normalized growth,"locus YDL132W, strain cdc53, active compounds read low",0.905
same,normalized growth,"locus YDL214C, strain PRR2, active compounds read low",0.86
same,normalized growth,"locus YDR052C, strain DBF4, active compounds read low",0.943
same,normalized growth,"locus YDR054C, strain cdc34, active compounds read low",0.887
same,normalized growth,"locus YDR226W, strain ADK1, active compounds read low",0.924
same,normalized growth,"locus YDR477W, strain SNF1, active compounds read low",0.833
same,normalized growth,"locus YER123W, strain YCK3, active compounds read low",0.692
same,normalized growth,"locus YER133W, strain GLC7, active compounds read low",0.831
same,normalized growth,"locus YFL009W, strain cdc4, active compounds read low",0.896
same,normalized growth,"locus YFL029C, strain CAK1, active compounds read low",0.901
same,normalized growth,"locus YFR003C, strain YPI1, active compounds read low",0.929
same,normalized growth,"locus YFR019W, strain FAB1, active compounds read low",0.908
same,normalized growth,"locus YFR028C, strain CDC14, active compounds read low",0.918
same,normalized growth,"locus YGR040W, strain KSS1, active compounds read low",0.834
same,normalized growth,"locus YGR052W, strain FMP48, active compounds read low",0.815
same,normalized growth,"locus YGR092W, strain DBF2, active compounds read low",0.689
same,normalized growth,"locus YHR079C, strain IRE1, active compounds read low",0.639
same,normalized growth,"locus YHR082C, strain KSP1, active compounds read low",0.945
same,normalized growth,"locus YHR205W, strain SCH9, active compounds read low",0.978
same,normalized growth,"locus YIL147C, strain SLN1, active compounds read low",0.919
same,normalized growth,"locus YJL095W, strain BCK1, active compounds read low",0.675
same,normalized growth,"locus YJL128C, strain PBS2, active compounds read low",0.928
same,normalized growth,"locus YJL157C, strain FAR1, active compounds read low",0.813
same,normalized growth,"locus YJR016C, strain ILV3, active compounds read low",0.924
same,normalized growth,"locus YJR066W, strain TOR1 (second series), active compounds read low",0.769
same,normalized growth,"locus YJR066W, strain TOR1, active compounds read low",0.848
same,normalized growth,"locus YKL048C, strain ELM1, active compounds read low",0.927
same,normalized growth,"locus YKL067W, strain YNK1, active compounds read low",0.857
same,normalized growth,"locus YKL101W, strain HSL1, active compounds read low",0.88
same,normalized growth,"locus YKL193C, strain SDS22, active compounds read low",0.903
same,normalized growth,"locus YKL203C, strain TOR2, active compounds read low",0.886
same,normalized growth,"locus YLR113W, strain HOG1, active compounds read low",0.651 (active)
same,normalized growth,"locus YLR133W, strain CKI1, active compounds read low",0.857
same,normalized growth,"locus YLR403W, strain SFP1, active compounds read low",0.809
same,normalized growth,"locus YML070W, strain DAK1, active compounds read low",0.825
same,normalized growth,"locus YMR001C, strain CDC5, active compounds read low",0.914
same,normalized growth,"locus YMR205C, strain PFK2 (second series), active compounds read low",0.859
same,normalized growth,"locus YMR277W, strain FCP1, active compounds read low",0.893
same,normalized growth,"locus YNL006W, strain LST8, active compounds read low",0.957
same,normalized growth,"locus YNL020C, strain ARK1, active compounds read low",0.853
same,normalized growth,"locus YNL161W, strain CBK1, active compounds read low",0.912
same,normalized growth,"locus YNL183C, strain NPR1, active compounds read low",0.696
same,normalized growth,"locus YNL207W, strain RIO2, active compounds read low",0.919
same,normalized growth,"locus YNL222W, strain SSU72, active compounds read low",0.905
same,normalized growth,"locus YNL307C, strain MCK1 (second series), active compounds read low",0.826
same,normalized growth,"locus YOL078W, strain AVO1, active compounds read low",0.896
same,normalized growth,"locus YOL136C, strain PFK27, active compounds read low",0.868
same,normalized growth,"locus YOR061W, strain CKA2, active compounds read low",0.858
same,normalized growth,"locus YOR119C, strain RIO1, active compounds read low",0.821
same,normalized growth,"locus YOR231W, strain MKK1, active compounds read low",0.685
same,normalized growth,"locus YOR329C, strain SCD5, active compounds read low",0.93
same,normalized growth,"locus YPL031C, strain PHO85, active compounds read low",0.787
same,normalized growth,"locus YPL153C, strain RAD53, active compounds read low",0.755
same,normalized growth,"locus YPL204W, strain HRR25, active compounds read low",0.777
same,normalized growth,"locus YPL209C, strain IPL1, active compounds read low",0.926
same,normalized growth,"locus YPL256C, strain CLN2, active compounds read low",0.72 (active)
same,normalized growth,"locus YPR025C, strain CCL1, active compounds read low",0.923
same,normalized growth,"locus YPR106W, strain ISR1, active compounds read low",0.95
same,normalized growth,"locus YPR111W, strain DBF20, active compounds read low",0.937
same,normalized growth,"strain NNK1, active compounds read low",0.932
same,normalized growth,"strain TSCII, active compounds read low",0.888
CN1CCC23CCCC[C@H]2C1Cc1ccc(O)cc13 (some centres not stated),normalized growth,[1],1.01
same,normalized growth,[2],1
same,normalized growth,[12],1.03
same,normalized growth,[3],0.998
same,normalized growth,[5],1.04
same,normalized growth,[6],1.01
same,normalized growth,[13],1.02
same,normalized growth,[7],1.01
same,normalized growth,[8],1.05
same,normalized growth,[9],1.01
same,normalized growth,[10],1.02
same,normalized growth,[11],0.989
same,normalized growth,"locus YPL055C, strain LGE1, active compounds read low",0.998

# — PubChem BioAssay AID1159580 (chemical genetic matrix, 2015)
